In all, about 33,000 sequences were measured (“E-score (-0.5 to 0.5)”: median about -0.017, highest 2% from about 0.3 on). This is one part of a sample in which the highest values are shown more often than they occur.
Biological target: T1, Sut1 (UniProt P53032)
T1 sequence: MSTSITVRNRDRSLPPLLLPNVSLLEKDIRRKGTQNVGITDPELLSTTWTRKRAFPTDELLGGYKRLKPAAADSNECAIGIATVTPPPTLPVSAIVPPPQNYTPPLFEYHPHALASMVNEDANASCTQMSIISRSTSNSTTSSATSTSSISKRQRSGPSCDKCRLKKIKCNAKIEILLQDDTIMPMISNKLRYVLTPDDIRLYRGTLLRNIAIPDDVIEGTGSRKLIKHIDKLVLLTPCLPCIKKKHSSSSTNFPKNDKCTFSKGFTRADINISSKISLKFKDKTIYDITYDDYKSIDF
Assay: PBM E-score (8-mer binding enrichment) (E-score (-0.5 to 0.5)); higher = stronger / more preferred TF binding
Details: protein concentration: 200 nM; construct: GST-full length
Outline: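 Universal all-10-mer Agilent arrays, double-stranded by primer extension on fresh or once-stripped slides, were probed with about 100-200 nM GST-tagged yeast transcription factors made by PURExpress. Fluorescent anti-GST detected bound protein, and masliner normalised the scans. E-scores from the Universal PBM Analysis Suite were given to each ungapped eight-base word pooled with its reverse complement.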

Row | Sequence | PBM E-score
1 | ATTCCGAA | 0.378
2 | CTTAGTCC | 0.113
3 | AGTCCGTG | 0.431
4 | TGTCTGAA | 0.0592
5 | GGACGGCA | -0.0542
6 | CGGGACTC | 0.0911
7 | ATTAAATG | 0.243
8 | ACAGTCTC | -0.112
9 | CGCTAGTA | 0.101
10 | AGAACAGC | -0.0298
11 | TCCGAAGA | 0.39
12 | GGCCCGCA | -0.113
13 | CGGACTTA | 0.492
14 | CGATTAAA | 0.237
15 | AGCCGGCG | -0.0364
16 | TAGAAGCA | -0.0194
17 | GATTATTA | 0.229
18 | AGCCTAAC | -0.192
19 | GTCCTCAC | -0.0725
20 | CGTTCGGC | -0.0654
21 | CTAATAAA | 0.197
22 | ACCGTAGA | 0.0336
23 | ACACAACA | 0.128
24 | TATACGCA | 0.0114
25 | CGACGGAC | 0.349

Row | Sequence | PBM E-score
26 | ATAACTCC | 0.365
27 | CCAACTCC | 0.387
28 | GGCCGTTA | 0.137
29 | GGTCCGTA | 0.253
30 | GAACCGGA | 0.32
31 | ATATATAG | 0.329
32 | ACCTCCGG | 0.322
33 | ATACTGGA | 0.122
34 | TCGATCAA | -0.00575
35 | CACCCACG | -0.0788
36 | CGGGGACA | -0.0417
37 | GTTATAAC | -0.0927
38 | GGGAGTCA | -0.126
39 | GCCCGACA | -0.106
40 | AAAATGAC | 0.157
41 | ACTCCCAT | -0.0456
42 | AATCCATA | 0.108
43 | CTGTGCAC | -0.277
44 | ATCCCTCC | -0.194
45 | ACGGAAAC | 0.0512
46 | TCACCCCA | -0.0213
47 | AATATAGT | 0.244
48 | AGGTCTAT | -0.0267
49 | AGCCTTCC | -0.158
50 | AGACCTCC | -0.207

Row | Sequence | PBM E-score
51 | AAGGCTGG | -0.146
52 | TGTCTCAA | -0.115
53 | CGGTCAAG | -0.09
54 | CGACTTAA | 0.00564
55 | ACACTAAG | -0.0951
56 | AAATTTTA | 0.125
57 | CCGACAAA | 0.313
58 | CCCGGGCA | -0.229
59 | GGGGGCAA | -0.211
60 | CAGTTGGC | -0.162
61 | CGATTCCC | -0.0189
62 | AGCTCCGG | 0.466
63 | TATTCGAA | 0.0804
64 | CTCGCCAG | -0.204
65 | ATTACTCG | 0.0802
66 | CAGCTATC | -0.207
67 | AAGTGAGC | -0.0565
68 | GTCTCCGA | 0.338
69 | AAACCCGA | 0.198
70 | AGAACCAT | 0.12
71 | ACTAAGTC | 0.0911
72 | ACTCGGAT | 0.0613
73 | AGGGGTTC | -0.181
74 | ATAATTAA | 0.314
75 | CACCGAAG | 0.157

Row | Sequence | PBM E-score
76 | GAGTTATA | 0.2
77 | ACCCTTAC | -0.129
78 | CTCGGAGA | 0.419
79 | CAACCGGA | 0.338
80 | TATCTCGA | 0.108
81 | CGACGCTA | -0.089
82 | AGGATGCG | -0.116
83 | AATCGGAT | 0.183
84 | AAGGTCCT | -0.239
85 | GCGATCCA | -0.121
86 | ATATAAAG | 0.177
87 | CGAGCTCG | -0.0197
88 | AAGCATTC | 0.0319
89 | CAGCATTC | -0.193
90 | CTTAAAGA | 0.111
91 | AAGCCGGA | 0.331
92 | CGATCCTC | -0.124
93 | ACTCGGAC | 0.411
94 | AGCTCCGC | 0.331
95 | ACAGTCCA | 0.0821
96 | TATATAGA | 0.278
97 | AACGGAGT | 0.478
98 | CTCGGAAA | 0.19
99 | TACAATGA | 0.153
100 | AATTAATT | 0.206

Row | Sequence | PBM E-score
101 | GCCTGGCA | -0.3
102 | CAGAGAAG | -0.0543
103 | CCTAAAGA | 0.0405
104 | GTAATTAA | 0.161
105 | AGGGGCCG | -0.272
106 | CTTCGGAC | 0.405
107 | CGGGAGAC | 0.132
108 | GAAACAAA | 0.321
109 | CGGCCGCC | -0.05
110 | AAGGGGGA | -0.0309
111 | CCGGAATC | 0.326
112 | CTCACAGC | -0.051
113 | GCCCCGAA | 0.184
114 | AAATCCGC | -0.0542
115 | CCCTGGGC | -0.324
116 | GGAGACAA | 0.0139
117 | ATTTCGAA | 0.313
118 | ATGAGCTA | 0.0367
119 | GACTCGGA | 0.33
120 | GGTTCGCA | -0.0674
121 | ATGGTGTC | -0.14
122 | GTTTGGCA | -0.0612
123 | CCGGACTC | 0.476
124 | CCCCGTAA | 0.0974
125 | CGATTTAA | 0.242

Row | Sequence | PBM E-score
126 | AACTAACT | 0.175
127 | AATATATG | 0.242
128 | AGTCCGCC | 0.375
129 | CTTGAGAA | -0.0815
130 | CAAATTCA | 0.0268
131 | CTGGACTA | -0.0898
132 | CCTACTCA | 0.021
133 | AAGTTGTA | 0.0914
134 | ATTCCGGC | 0.177
135 | ATCCTCAT | -0.0846
136 | AATTATTC | 0.317
137 | CATATTGA | 0.0287
138 | CCGGTCAG | -0.0559
139 | AGTTAAAG | 0.0654
140 | AAATTATT | 0.328
141 | CACTTTGC | 0.0519
142 | CACTCCAC | -0.0759
143 | CTATCGGC | -0.13
144 | AAGACTAA | 0.0716
145 | ATGGGAAA | 0.0371
146 | AAGACTTC | -0.196
147 | CATTTCAA | 0.275
148 | CGCCGATC | 0.137
149 | AATTCCGT | 0.317
150 | AAGAGTTA | 0.12

Row | Sequence | PBM E-score
151 | ATAATTTC | 0.242
152 | ATATCGGG | -0.0571
153 | CGGACTCC | 0.475
154 | TATCCGGA | 0.39
155 | GACTGATA | 0.0856
156 | CGAATATA | 0.231
157 | GTCTCCAA | -0.0301
158 | ACCAAACT | -0.0181
159 | AATCCGGA | 0.368
160 | CTCGGAGC | 0.389
161 | CAAGTCAC | -0.0175
162 | GGATAGCA | 0.0461
163 | ACCGGAAT | 0.204
164 | ATACGAGA | -0.0254
165 | AATCGGCA | 0.107
166 | ACCAACAT | 0.0524
167 | GGGTTAAC | 0.0764
168 | GAGGATCA | -0.09
169 | GACGCGTC | -0.325
170 | ATGTCCCG | 0.0332
171 | AGAATCCG | 0.00193
172 | CCAAGGAG | -0.0556
